Screening results deposited in PubChem BioAssay by University of Kansas High Throughput Screening Laboratory.
mHTT CaM bind – disrupts binding of mutant huntingtin to calmodulin; P42858; AlphaScreen His-mHTT/GST-CaM binding, luminescence; inhibition, % at 15 µM; 190,000 tested, 3.6% active;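 also: 0% = both proteins with DMSO and 100% = one protein alone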
Pf apPOL inh – Pf-apPOL DNA polymerase inhibition | inhibition, % at 10 µM | Recombinant Pf-apPOL, molecular beacon fluorescence, 1.5 h | AID 1794808 | 210,000 tested, 0.25% active
Numbers without * were called inactive; / = no result shown. In the library only some 3.5% were active in any assay of this set; here they are far more common. Rule as the data show it: active = inhibition above about 50%; inactive = the rest.

SMILES	mHTT CaM bind	Pf apPOL inh
CC1CCN(Cc2cc([N+](=O)[O-])c(O)c3ncccc23)CC1	100*	-89
N#CCC[C@@H]1CC[C@]2(CCCN(Cc3ccc(Cl)cc3)C2)O1	74*	-3
COc1cccc(-c2[nH]ncc2CN2CCCC2c2cc(C)on2)c1 (stereo not drawn)	23	1
CCCCN1CCN(C(=O)C2CC(=O)N(CCc3ccc(OC)c(OC)c3)C2)CC1 (stereo not drawn)	-6	-2
O=C(Nc1cc(C(F)(F)F)ccc1N1CCCC1)c1ccc(Cl)c([N+](=O)[O-])c1	28	8
Oc1c(Cl)cc(Cl)cc1CNc1ccc(F)c(F)c1	100*	0
CCOc1ccc(-n2nc(C(=O)N3CCCCC3C)c3ccccc3c2=O)cc1 (stereo not drawn)	16	3
Cc1ccc(-c2ccc(CN3C(C)C(=O)N(Cc4cn(Cc5ccco5)nn4)CCS3(=O)=O)cc2)c(C)c1 (stereo not drawn)	84*	0
Cc1ccc(-c2noc(CCn3nc(-c4ccccc4)ccc3=O)n2)cc1	17	0
CC1=N/C(=C\c2ccc([N+](=O)[O-])cc2)C(=O)N1c1ccc(Cl)cc1C	15	-3
COc1ccc(OC)c2sc(N(CCN(C)C)C(=O)c3cccc(SC)c3)nc12	18	2
Cc1cc(C)nc(SCC(=O)Nc2ncc(Cc3ccc(Cl)cc3)s2)n1	30	-12
Fc1cccc(Cl)c1C1CC(c2ccc(I)cc2)Nc2nnnn21 (stereo not drawn)	20	-2
COc1ccc(N2COc3ccc4c(c3C2)OC(=Cc2ccc(OC)c(OC)c2)C4=O)cc1	31	5
OC(COCC1CC2CCC1C2)CN1CCOCC1 (stereo not drawn)	2	0
COc1cccc(C(=O)NC(c2ccccc2)c2cc(Cl)c3cccnc3c2O)c1 (stereo not drawn)	54*	2
CC1CCCN(CC2CCN(S(=O)(=O)c3ccc(F)cc3F)CC2)C1 (stereo not drawn)	-8	-3
COC(=O)C1=C(C)NC2=C(C(=O)CC(C)(C)C2)C1c1cn[nH]c1-c1cccs1 (stereo not drawn)	/	-1
Clc1nc(NCCN2CCOCC2)nc(Nc2ccc(I)cc2)n1	4	-1
CCN(CC)c1ccc(/C=C2\N=C(c3cccc([N+](=O)[O-])c3)OC2=O)cc1	9	-13
COc1cccc(C2=N/C(=C\c3ccco3)C(=O)O2)c1	4	61*
Cc1ccc(-n2c(SCc3ccccc3)nc3[nH]ncc3c2=O)cc1	20	-17
O=c1[nH]c2ccc(S(=O)(=O)NCc3ccc4c(c3)OCO4)cc2[nH]c1=O	-2	-4
COc1ccc(-c2nc3cccnc3n2C2CCN(C(=O)NCc3ccc(F)cc3)C2)cc1 (stereo not drawn)	77*	1
O=C(CN1CCN(c2ccccc2)CC1)Nc1nnc(-c2ccco2)s1	/	1
SMILES	mHTT CaM bind	Pf apPOL inh
Cn1nc(C(=O)NCc2ccc(F)cc2)c2c1CCN(C(=O)c1cccs1)C2	0	-12
CCN(CC)C(=O)CC(c1ccc(OC)cc1)c1c(OC)cc(OC)c2c(-c3ccccc3)cc(=O)oc12 (stereo not drawn)	88*	9
CC1CC(=O)Nc2c1c(NC(=O)c1ccc(S(=O)(=O)N3CCOCC3)cc1)nn2C (stereo not drawn)	100*	-6
COc1ccc(OC)c(Nc2nc(-c3ccncc3)cs2)c1	6	-10
Cn1nc(-c2ccccc2)cc1C(=O)NCCn1nc(-c2ccc(Cl)cc2)ccc1=O	-6	-8
CCOCCCN1COc2ccc3c(=O)c(-c4ccccc4)c(C)oc3c2C1	-1	-4
CCN(CCN(C)C)S(=O)(=O)c1cc(Br)cc2c1N(C(C)=O)CC2	1	-3
CCNC(=O)c1cc(C)nc2ccc(F)cc12	0	-7
CC1=NN(c2cccc(Cl)c2)C(=O)/C1=C/c1ccc(-c2ccc(C(=O)O)c(Cl)c2)o1	52*	-6
CC(C)(C)c1noc(Cc2nnc(-c3ccccc3)o2)n1	-9	-2
Cc1[nH]c2ccccc2c1C(=O)CN1CCCCC1	-1	-5
COc1cc(C=O)ccc1OCCCOc1ccccc1F	-10	-5
CC1=C(C#N)C(=O)N(CC(C)O)C(=O)/C1=C\c1ccc(-c2cccc(Cl)c2C)o1 (stereo not drawn)	75*	-8
Fc1ccc(-c2nnc(Cc3nc(-c4cccc(C(F)(F)F)c4)no3)o2)cc1	-6	-8
COc1cccc(NC(=O)CN2CCN(C3c4ccccc4-c4ccccc43)CC2)c1	25	0
COc1cc(OC)cc(C(=O)Nc2ccc(OCC(N)=O)cc2)c1	0	0
CC(=O)Nc1ccc(N2C(=O)CC(NCCc3ccccn3)C2=O)cc1 (stereo not drawn)	54*	-15
COCCn1ccc2c(OCC(=O)N3CCc4ccccc43)cccc2c1=O	-9	-6
Clc1ccc2c(c1)C1CC(c3cccnc3)=NN1C1(CCCCC1)O2 (stereo not drawn)	51*	-23
CCOC(=O)CNC(=O)N1CCC(n2c(-c3ccsc3)nc3cccnc32)C1 (stereo not drawn)	3	-3
O=C1C(=O)N(Cc2ccc(Br)cc2)c2ccccc21	70*	-2
c1ccc(CN2CCc3nc(N4CCCC4)ncc3C2)cc1	48	6
O=C(c1ccccn1)N1CCCC2(C1)Nc1ccccc1NC2=NC1CCCC1 (stereo not drawn)	24	0
O=C(NCc1ccc(N2CCCCCC2)nc1)c1cc(F)cc(F)c1	-2	-1
Cc1ccc(C)n1-c1ccc(S(N)(=O)=O)cc1	75*	-3
SMILES	mHTT CaM bind	Pf apPOL inh
Brc1ccc(-c2cc3n(c2)CCn2cccc2-3)cc1	84*	-9
CC1(C)CC(=O)C2=C(C1)N=C1c3ccccc3C(=O)C1C2c1cc(Br)ccc1O (stereo not drawn)	59*	-5
Cc1cccc2nc(CSc3n[nH]c(N)n3)cc(=O)n12	2	52*
Cc1ccc(C(=O)Nc2nc3ccc(S(C)(=O)=O)cc3s2)cc1[N+](=O)[O-]	2	-3
OC(COCC12CC3CC(CC(C3)C1)C2)CN1CCN(c2ccccc2F)CC1 (stereo not drawn)	33	-4
Cc1ccccc1Cn1cc(SCC(=O)NCc2ccco2)c2ccccc21	86*	-1
N#Cc1c(N)nc(SCC(=O)c2ccc(O)c(O)c2)c(C#N)c1-c1cccc(Cl)c1	85*	4
O=C(NCC(c1ccco1)S(=O)(=O)c1ccc(F)cc1)Oc1ccccc1 (stereo not drawn)	-10	2
C(=Nc1c2ccccc2nc2ccccc12)c1ccco1	56*	/
CC1CCCCN1CCNC(=O)c1csc(-c2ccncc2)n1 (stereo not drawn)	-6	-1
